Sampled rows, rich in hits. Any-hit rate of the full collection: about 4%.
D1 antagonist = Antagonist of Human D 1 Dopamine Receptor: qHTS. D(1A) dopamine receptor (Homo sapiens), P21728. HEK293 TREx D1 cells, calcium flux, dopamine EC80; stronger effect = lower value. activity change, negative = inhibition, % at 10 µM. 3.2% of 360,000 active; in the data active = activity change below about -30%; also: % is scaled to controls: 0 for no effect and ±100 for the full control effect
Target sequence (P21728 whole entry, looked up): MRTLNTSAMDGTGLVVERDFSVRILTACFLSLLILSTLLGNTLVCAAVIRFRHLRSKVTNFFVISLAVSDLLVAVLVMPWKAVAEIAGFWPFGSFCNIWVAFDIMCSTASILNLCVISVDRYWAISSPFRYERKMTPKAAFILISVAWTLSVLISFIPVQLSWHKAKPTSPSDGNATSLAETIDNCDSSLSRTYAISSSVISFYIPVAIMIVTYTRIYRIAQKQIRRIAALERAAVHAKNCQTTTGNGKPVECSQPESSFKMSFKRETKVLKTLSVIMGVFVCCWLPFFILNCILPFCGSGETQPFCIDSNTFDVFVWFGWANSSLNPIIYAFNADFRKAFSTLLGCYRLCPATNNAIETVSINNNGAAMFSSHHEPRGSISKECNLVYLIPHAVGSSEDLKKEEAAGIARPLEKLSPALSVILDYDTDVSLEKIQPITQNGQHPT
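HEK293 T-REx cells expressing inducible, force-coupled D1 receptor; no-wash Ca dye, 30–90 min RT. Cmpd → 180 s read at 1 Hz → EC80 DA → 180 s read.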
TRHR ag = qHTS for Small Molecule Agonists and Allosteric Enhancers of Human TRH Receptor: Primary Screen for Agonists | activation, % at 2 µM | TRHR cells, calcium flux fluo-8, FDSS agonist mode | 0.18% of 360,000 active | Thyrotropin-releasing hormone receptor (Homo sapiens), P34981; also: 0% is about no effect
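Steps: seed TRHR cells overnight; add fluo-8 no-wash Ca dye, RT 30 min–1.5 h; record 10 s baseline; pin-transfer compounds; monitor fluorescence 1 cycle/s for the agonist window. Calcium increases flag candidate agonists.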
D1 ag = Allosteric Agonists of the Human D1 Dopamine Receptor: qHTS; D(1A) dopamine receptor (Homo sapiens), P21728; HEK293 T-REx D1 cells, calcium flux, agonist mode; activation, % at 2 µM; 1% of 360,000 active; AID 504660, 2011; also: 0% is about no effect
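Agonism was scored from calcium flux recorded over 180 s (1 read/s) after pintool compound addition, following a 10-cycle baseline. Cells were inducible force-coupled HEK293 TREx D1, plated overnight at 30 C and loaded with no-wash calcium dye.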
GRP78 ERSR act = qHTS for Inducers of the Endoplasmic Reticulum Stress Response (ERSR) in Human Glioma: qHTS. Potency, µM, inactives show top-dose activation, actives largely listed as activators. 0.02% of 420,000 active. AID 602332, 2012. U87-MG GRP78 promoter luciferase reporter, 16 h; active = well fitted activation curve with a large enough effect; also: potency is read from the fitted curve at half-maximal effect; series mostly up to about 76 µM; % of control where 0% means no effect; nearly all actives have a fitted effect of over 35% in size
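Stably transfected U87-MG glioma cells carrying a GRP78-based luciferase sensor; 16 h compound incubation. Luminescence end-point read 10 min after Bright-Glo addition at room temperature.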
TRHR PAM = qHTS for Small Molecule Agonists and Allosteric Enhancers of Human TRH Receptor: Primary Screen for Enhancers | Thyrotropin-releasing hormone receptor (Homo sapiens), P34981 | TRHR cells, fluo-8 calcium fluorescence, EC20 TRH enhancement | enhancement, % at 2 µM | 0.66% of 360,000 active; in the data active = enhancement above about 30%; also: 0% is about no effect
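Enhancer read-out: after compound pinning and an initial kinetic agonist-mode read, an EC20 of TRH (10 nM final) was injected and fluo-8 calcium signal (Ex 480/Em 530) followed at 1 s/cycle for 100 cycles in TRHR-expressing cells.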
D1 potentiator = Potentiators of Human D1 Dopamine Receptor: qHTS. D(1A) dopamine receptor (Homo sapiens), P21728. HEK293 TREx D1 cells, calcium flux, dopamine EC20 potentiation. potentiation, % at 10 µM. 0.036% of 360,000 active. AID 504651, 2011; in the data active = potentiation above about 30%; also: 0% is about no effect
Numbers without * were called inactive; . = not tested or not shown. Rule as the data show it, unless noted: active = activation above about 30%; inactive = the rest.

SMILES	D1 antagonist	TRHR ag	D1 ag	GRP78 ERSR act	TRHR PAM	D1 potentiator
COc1cccc(-c2nnn(CCC(=O)O)n2)c1	-40*	0	0	-5%	-7	-10
C=C(C)n1c(=O)n(Cc2ccc(C)cc2)c2ccccc21	0	0	-1	-2%	-3	-1
CCOc1ccc(CCNC(=O)c2ccc(CSCc3ccccc3C)o2)cc1OCC	-22	3	36*	-6%	-1	-3
COc1ccc(-c2c(C)nn3c(-c4ccccc4)cc(C)nc23)cc1OC	-8	1	-1	-2%	36*	0
Cc1cccnc1NC(=O)CCNS(=O)(=O)c1ccc2c(c1)c(=O)n(C)c(=O)n2C	4	0	-3	0%	35*	-1
CCCCNC(=O)CNC(=S)N(Cc1ccc(C)cc1)Cc1ccco1	-15	-2	5	-3%	-5	-4
Cc1cc2c3ccccc3ncn2n1	-39*	-1	3	-3%	6	7
O=C(CN1C(=O)NC2(CCCC2)C1=O)Nc1cc(Cl)ccc1N1CCCCC1	2	1	42*	-5%	-1	0
Cc1c(NC(=O)COC(=O)c2cccn2C)c(=O)n(-c2ccccc2)n1C	.	.	.	-2%	.	.
CCOC(=O)c1[nH]c(C)c(C(=O)OCC)c1C	9	-1	2	-2%	19	.
CN(Cc1ccc(OC(F)F)cc1)C(=O)c1ccc(S(=O)(=O)N(C)c2ccccc2)cc1	-40*	3	9	0%	-5	-6
Cc1[nH]nc2c1C(c1ccc(-c3ccccc3C#N)o1)C(C#N)=C(N)O2 (configuration not stated)	-4	0	2	-2%	-2	0
Nc1nc(COC(=O)CCC(=O)c2ccccc2)nc(Nc2ccccc2)n1	-32*	0	3	0%	0	-11
Cc1ccc(-n2c(-c3cccc(C)c3)nc3c(cnn3-c3ccccc3)c2=O)cc1	5	1	4	0%	-3	-2
C#CC[N+](C)(C)CCCCCCCCCC	-2	1	0	-4%	5	-1
O=C(NCCSCc1c(F)cccc1Cl)c1ccco1	-33*	-1	12	8%	16	-10
CCCCCc1c(C)nc(NCc2ccccc2)[nH]c1=O	7	1	9	-4%	15	4
O=S(=O)(NCCc1csc(-c2cccc(F)c2)n1)c1cc(F)ccc1F	-1	0	7	-4%	-2	-4
Cc1nc(-c2ccc(S(=O)(=O)N3CCCN(CCc4ccccc4)CC3)s2)cs1	-22	1	31*	-4%	-1	-4
COc1ccc(C(=O)NC2CC2)cc1OC1CCN(Cc2ccc(F)cc2)CC1	-40*	0	1	-4%	-10	-20
C/C(=N/NC(=O)c1nnn(-c2nonc2N)c1-c1ccccc1)c1ccncc1	16	1	-3	-6%	-5	2
COc1ccccc1N1CCN(c2ncnc3c2cnn3-c2cccc(Cl)c2)CC1	-4	0	-1	3%	5	0
CC(Sc1nnc(-c2ccco2)n1C)C(=O)N1C(C)CCCC1C (configuration not stated)	-41*	0	5	-3%	4	-4
Cc1ccc(-n2nc(C)c(C(=O)NCCCN3CCN(c4cccc(Cl)c4)CC3)c2-n2cccc2)cc1	-1	1	3	-2%	10	-1
CCOC(=O)Cn1c(S(=O)(=O)Cc2cccc(F)c2)nc(-c2ccccc2)c1-c1ccccc1	-38*	0	17	-1%	1	-5
SMILES	D1 antagonist	TRHR ag	D1 ag	GRP78 ERSR act	TRHR PAM	D1 potentiator
CC1(C)Cc2c(cnn2-c2ccc(F)cc2)C(NC(=O)CCN2CCCCO2)C1 (configuration not stated)	4	0	4	4%	37*	1
O=C(Nc1ccccc1)Nc1ccc2c(c1)CCC2	-13	0	13	6%	-3	-1
COCCCn1c(C(=O)NCCC2=CCCCC2)cc2c(=O)n3cccc(C)c3nc21	2	0	1	-4%	9	-2
CCCOc1ccc(Br)cc1/C=N/O	-18	0	43*	-3%	-2	-12
O=C1C(c2ccc(F)cc2)N(CCc2ccc(Cl)cc2)C(=O)CN1C1CCCCCC1 (configuration not stated)	-18	0	6	-3%	-3	1
CCOc1ccccc1CNC(=O)c1ccc(Sc2ccc(Cl)cc2)c(NC(C)=O)c1	-39*	0	3	-4%	1	-3
c1cncc(CSc2ccc(-c3ccc4c(c3)OCO4)nn2)c1	-39*	-1	6	-4%	2	-3
O=Nc1c(O)[nH]c2ccc(Cl)c(Cl)c12	.	.	.	-5%	.	.
O=C(NCc1cccnc1)c1cc(C(=O)NCc2cccnc2)cc([N+](=O)[O-])c1	.	.	.	-3%	.	.
CSc1ccccc1OCc1cc(C(=O)N2CCC(Oc3cccnc3)CC2)no1	-46*	-1	19	.	-10	-3
Cc1ccc(N(C(=O)c2nsc(Cl)c2Cl)C(C(=O)NC2CCCC2)c2ccc(O)cc2)cc1C (configuration not stated)	-19	1	2	-2%	1	-4
Cc1cccc2cc3c(N)c(C#N)sc3nc12	-7	8	12	-5%	4	2
O=C(NCc1ccccc1)c1noc2c1CCCCC2	-5	0	3	-1%	-1	0
Cc1ccc(S(=O)(=O)N2CCC(=O)N(CCOC(=O)Nc3ccccc3C)CC2)cc1	-31*	0	-4	-3%	-1	-6
COc1cccc(N(CC(=O)NCCN2CCOCC2)S(=O)(=O)c2ccccc2)c1	-2	0	2	-6%	-2	-3
NC(=O)CC[C@H](NC(=O)c1ccc(F)cc1)C(=O)OCC(=O)Nc1c(F)c(F)c(F)c(F)c1F	-7	0	4	-3%	0	-3

Screening results deposited in PubChem by National Center for Advancing Translational Sciences (NCATS).
